According to PubChem BioAssay (NCATS):
Results filed as inconclusive are left out. Entries that show only a call come without a potency. Active and inactive are the calls of the source. Calls come from the whole dose curve; as a rule, active = well fitted curve in the direction sought with a large enough effect; inconclusive = small, poorly fitted or top-dose-only effect, or another doubt; inactive = no such curve, though single readings can be large; an effect the other way counts as inactive or inconclusive.

Assays:
[1] = target: Nuclear receptor subfamily 1 group I member 3 (Homo sapiens) (UniProt Q14994); experiment: qHTS for Constitutive Androstane Receptor (CAR) Agonist screened against the NCATS CANVASS Library (AID 1347373);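 note: every well also contained 1.5 µM PK11195 alongside the test compound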; note: potency is the fitted concentration of half-maximal effect
Chain of Nuclear receptor subfamily 1 group I member 3 (Homo sapiens) (Q14994 whole entry, looked up): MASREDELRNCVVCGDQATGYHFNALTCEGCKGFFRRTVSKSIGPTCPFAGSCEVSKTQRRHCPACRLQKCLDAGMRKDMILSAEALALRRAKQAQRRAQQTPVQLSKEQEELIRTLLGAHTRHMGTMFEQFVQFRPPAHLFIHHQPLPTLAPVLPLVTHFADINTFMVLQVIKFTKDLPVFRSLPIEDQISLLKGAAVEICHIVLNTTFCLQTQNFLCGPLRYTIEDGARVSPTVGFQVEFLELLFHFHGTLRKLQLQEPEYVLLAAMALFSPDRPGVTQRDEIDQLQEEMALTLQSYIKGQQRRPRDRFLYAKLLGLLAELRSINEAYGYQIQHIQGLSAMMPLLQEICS
Procedure, shortened: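 Cells were plated and allowed to attach for 4hr, then dosed with compound in an 11-point series alongside 1.5uM PK11195. After 24hr at 37C, viability was measured fluorometrically and CAR-driven CYP2B6 reporter luminescence was recorded.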

[2] = qHTS for Hypoxia signaling pathway (HIF-1) antagonists against the NCATS CANVASS Library (AID 1347374);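 note: HRE-bla ME-180 cells stimulated with cobalt chloride to stabilize HIF-1alpha; series mostly up to about 38 µM; nearly all actives have a fitted effect of over 60% in size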
Procedure, shortened: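 Antagonism scored as loss of CoCl2-driven (60 uM stock added) HRE beta-lactamase signal, read by CCF4 FRET at 460/530 nm. Compounds were tested in an 11-point series on ME-180 reporter cells for 17 hrs at 37C, with parallel CellTiter-Glo cytotoxicity.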

[3] = qHTS for Hypoxia signaling pathway (HIF-1) agonists against the NCATS CANVASS Library (AID 1347375)
Procedure, shortened: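 Cells plated and rested 5 h, compounds pinned in DMSO across 11 concentrations, incubated 17 h at 37C, loaded with CCF4-AM for 2 h, fluorescence read at 460 and 530 nm, then CellTiter-Glo luminescence measured for viability and normalization.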

[4] = 10-beta competent E. coli microbial cell viability qHTS against the NCATS CANVASS Library (AID 1347376); note: series mostly up to about 46 µM
Procedure, shortened: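 Bacterial suspension diluted to 0.2 OD was dosed with compounds, 11-point series, then held overnight at 37C. BacTiter-Glo reagent was added, and after 20 min at room temperature ATP-dependent luminescence was measured.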

[5] = DH5-alpha competent E. coli microbial cell viability qHTS against the NCATS CANVASS Library (AID 1347377); conditions: outcome: dose series up to 91.4 µM unless noted
Procedure, shortened: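 Bacteria were dispensed at 0.2 OD, then compounds were pin-transferred. Plates were incubated overnight at 37C, after which BacTiter-Glo was added and luminescence measured 20 min later.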

[6] = qHTS for H2AX Agonists against the NCATS CANVASS Library (AID 1347378);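 note: phospho-H2AX S139 level in CHO-K1 lysates by TR-FRET emission ratio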
Procedure, shortened: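 CHO-K1, 1000 cells/well, o/n 37C; cpd several conc, 3 hr 37C, 0.76% DMSO; lyse 30 min RT; cryptate anti-pH2AX(S139) + d2 anti-H2AX, 24 hr RT; HTRF 665/620.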

[7] = qHTS for Antimalaria activity screened against the NCATS CANVASS Library (AID 1347380); note: nearly all actives have a fitted effect of over 40% in size; note: potency is the fitted concentration of half-maximal effect
Procedure, shortened: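 Compounds are titrated over 11 concentrations onto Dd2 parasite cultures (0.3% parasitemia, 2.5% hematocrit). Growth over 72 h at 37C in low oxygen is measured as SYBR Green DNA fluorescence after lysis.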

[8] = Inflammasome Signaling qHTS Counterscreen: IL-1-beta AlphaLISA counterscreen against the NCATS CANVASS Library (AID 1347381);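 note: cell-free check with purified IL-1β in medium and no THP-1 cells; series mostly up to about 57 µM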
Procedure, shortened: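 Purified IL-1-beta (4 pg/well) + compound, 11-pt conc. series; acceptor beads 6 ug/mL + biotin-Ab 0.6 nM final, 1 h RT; SA-donor 24 ug/ml final, 30 min dark RT; read ex 680/em 615.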

[9] = Cytotoxicity qHTS for assessment of Hepg2 cells membrane integrity screened against the NCATS CANVASS Library (AID 1347387)
Procedure, shortened: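 Cells were seeded at 2000 per well and left overnight to attach. Compounds were pin-transferred to give 0.59 nM - 46 uM in an 11-point series and incubated 5 hr at 37C. CytoTox-ONE reagent was added and, after 10 min at room temperature, fluorescence (ex 560, em 590 nm) was read.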

[10] = qHTS for Activators of p53 Stress Response Pathway screened against the NCATS CANVASS Library (AID 1347388)
Procedure, shortened: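 p53RE-bla HCT-116 cells (4000/well) were pre-incubated for 5 h, then treated with compound (11 points) for 16 h at 37C. After 2 h with CCF4, the 460/530 nm ratio gave reporter activation; CellTiter-Glo measured viability.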

[11] = qHTS assay for small molecule disruptors of mitochondrial membrane potential screened against the NCATS CANVASS Library (AID 1347389); note: series mostly up to about 46 µM; nearly all actives have a fitted effect of over 60% in size
Procedure, shortened: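 Mitochondrial depolarization in HepG2 cells is scored as a falling aggregate-to-monomer fluorescence ratio after 1 hr compound exposure and 30 min staining with Mito-MPS dye at 37C, each compound tested as an 11-point titration.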

[12] = Secretion counterscreen for inhibitors of the SERCaMP assay screened against the NCATS CANVASS Library (AID 1347390);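 note: light from luciferase secreted into medium read as a measure of general secretion; series mostly up to about 77 µM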
Procedure, shortened: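 SH-SY5Y-GLuc STOP cells; 4 h attach; cpds 0.001 - 77 uM (qHTS, 11 pts), 20 h 37C/5% CO2; coelenterazine in glow buffer; luminescence, 5 s exposure.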

[13] = qHTS for activators of Nrf2/ARE signaling pathway screened against the NCATS CANVASS Library (AID 1347391); note: nearly all actives have a fitted effect of over 60% in size; note: potency is the fitted concentration of half-maximal effect
Procedure, shortened: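 Beta-lactamase reporter signal, read as 460 and 530 nm emission under 405 nm excitation after 2 h CCF4 loading, reflected ARE activation in HepG2 cells treated 16 h with an 11-point series.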

[14] = qHTS for activators of dead-cell proteases activity screened against the NCATS CANVASS Library (AID 1347392);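 note: luminescence from protease leaking out of membrane-damaged cells cleaving impermeant substrate; rising signal means more cytotoxicity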
Procedure, shortened: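 HepG2, 2000 cells/well, 18 h attach; cpd 11-pt, 5 h 37C 5% CO2; CytoTox-Glo (AAF-aminoluciferin) 15 min RT; luminescence read.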

[15] = qHTS for inhibitors of ER calcium dysfunction: SERCaMP assay screened against the NCATS CANVASS Library (AID 1347393); note: nearly all actives have a fitted effect of over 40% in size; note: potency is the fitted concentration of half-maximal effect
Procedure, shortened: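 SH-SY5Y GLuc-SERCaMP, 1000 cells/well, 4 h attach; cpd 16 h, 37C/5% CO2; thapsigargin (added as 6x 600 nM) 4 h; coelenterazine; luminescence. Reduced reporter release = ER Ca stabilization.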

[16] = Vero-766 cells viability qHTS against the NCATS CANVASS Library: Counterscreen for Zika virus inhibition assay (AID 1347394); note: series mostly up to about 46 µM; nearly all actives have a fitted effect of over 60% in size
Procedure, shortened: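 Vero 766, no virus; 1000 cells/well; o/n attach; cpd 11-pt; 72 h, 37C, 5% CO2; CTG luminescence; cell-free media wells = 100% inhibition.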

[17] = Viability qHTS for inhibitors of the SERCaMP assay screened against the NCATS CANVASS Library (AID 1347400); note: series mostly up to about 92 µM; nearly all actives have a fitted effect of over 70% in size
Procedure, shortened: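 Seed SH-SY5Y-GLuc SERCaMP MJH297 cells at 1000 per well, incubate 4 h, add compounds across an 11-point range, incubate 48 h at 37C, then add CellTiter-Glo and read luminescence.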

[18] = Redox Reaction Profiling qHTS: Assay Interference Panel against the NCATS CANVASS Library (AID 1347401)
Procedure, shortened: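 Fluorescence read-out (525 nm excitation, 598 nm emission) at time zero and after 15 min in the dark tracked resorufin formation. Mix: 5 uM resazurin, 200 uM DTT, HEPES pH 7.3 buffer with NaCl.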

[19] = qHTS for Inflammasome Signaling Inhibitors: IL-1-beta AlphaLISA screen against the NCATS CANVASS Library (AID 1347379); conditions: outcome: dose series up to 57.5 µM;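 note: human THP-1 cells primed with LPS then triggered with ATP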
Procedure, shortened: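 Secreted IL-1B from human THP-1 cells quantified by AlphaLISA 16 hr after compound addition (final up to 57.5 uM). A 1 hr compound pretreatment preceded inflammasome activation with 250 ng/mL LPS plus 1.25 mM ATP (final).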

[20] = qHTS for inhibitors of Wild type Zika virus screened against the NCATS CANVASS Library (AID 1347396);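 note: ATP luminescence of surviving cells so rescue from viral cell killing; series mostly up to about 46 µM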
Procedure, shortened: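 Using ATP-based luminescence (CellTiter Glo), this screen scores rescue of Vero 766 cells from wild-type Zika killing at 72 h post-infection. Compounds are tested in a concentration series.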

| Structure (SMILES) | Potency [1] | outcome [2] | outcome [3] | outcome [4] | outcome [5] | outcome [6] | Potency [7] | outcome [8] | outcome [9] | outcome [10] | outcome [11] | outcome [12] | Potency [13] | outcome [14] | Potency [15] | outcome [16] | outcome [17] | outcome [18] | outcome [19] | outcome [20] |
| --- | --- | --- | --- | --- | --- | --- | --- | --- | --- | --- | --- | --- | --- | --- | --- | --- | --- | --- | --- | --- |
| CC(=O)O[C@H]1C[C@@]2(C)[C@@H](CC[C@H]3[C@@]4(C)C=CC(=O)[C@@H](C)[C@@H]4[C@H](OC(C)=O)C(=O)[C@@]32C)/C1=C(\CCC=C(C)C)C(=O)O | inactive | inactive | inactive | inactive | inactive [at 46.1 µM] | inactive | 10.6 µM (active) | inactive | inactive | inactive | inactive | inactive | 20.9 µM (active) | inactive | 30.5 µM (active) | inactive | inactive | inactive | – | – |
| CC(C)c1ccc2c(c1)CCC1[C@](C)(C(=O)O)CCC[C@]21C (some centres not stated) | – | inactive | inactive | inactive | inactive | inactive | inactive | inactive | inactive | inactive | inactive | inactive | – | inactive | inactive | inactive | inactive | inactive | inactive | inactive |
| C/C(=C\CC/C(C)=C/CC[C@]1(C)CCc2cc(O)cc(C)c2O1)CC/C=C(\C)C(=O)O | inactive | – | inactive | inactive | – | inactive | – | inactive | inactive | – | inactive | inactive | inactive | inactive | inactive | – | inactive | inactive | inactive | – |
| O=C(/C=C/C=C/c1ccc2c(c1)OCO2)N1CCCCC1 | 4.14 µM (active) | – | – | inactive | inactive | inactive | inactive | inactive | inactive | inactive | inactive | – | inactive | inactive | 60.5 µM (active) | inactive | inactive | inactive | inactive | inactive |
